For the assay, the system named is VDR:RXRa (NR concentration 270 nM, RXRa partner concentration 90 nM). In words: PBM binding z-score (relative to random genomic background probes); higher = stronger binding; sequences stand for … in GC…GCGATTGACAGCGTAGAATGAAGG
How it is done:
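Protein-binding microarray (Agilent 4x180K custom design, double-stranded 60-nt probes: 5' GC cap, 34-nt variable region, 24-nt constant primer region; full probe sequence given). Purified or IVT nuclear receptor:RXRα heterodimers (3:1 NR:RXRα, mostly 270:90 nM) or homodimers were incubated for 1 h in PBS with 2% milk and no ligand, then detected with Alexa488 antibodies. Fluorescence from o1-orientation probes (~5 replicates averaged) was converted to z-scores against 500 random hg19 background probes. Variable regions are seed direct-repeat (DR0–DR5) sites, all their single-nucleotide variants and half-site ablations.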
AAGACAGGGTCATCGTAGGCCAGAGTACGCACAG returned a PBM binding z-score of 5.14.
For the sequence CCTACTGGGCCAAGGTAATTGATCAGTCAAAGCA, the PBM binding z-score is -0.552.
For the sequence TAGCCTAGGTCATTCAGGGGCCGGTATAGAAAGC, the PBM binding z-score was found to be 2.63.
With ATATGTAGGGTAGCTGGGGTCATTCAGACTAGGC the figure was 5.75.
Consider TTACCAAGGTGGAAGGTCGTTGATGCACGCCTTG, for which the PBM binding z-score came out at 0.464.
CCGAGTAGGCTATGGGGCATTCAGGCAACGGTGA: the PBM binding z-score was -0.947.
Sequence CCTGCTAGGTCAATGGTCAGCTATAGCAGCTCGC returned a PBM binding z-score of 0.921.
Sequence GATACAGGGTCAGATAGAGGCCAGAGTATGGAAA yielded a PBM binding z-score of 3.49.
Sequence AGAACCAGGGCAATGAGTTGATAGCACGGGTGGC had a PBM binding z-score of 3.6.
AGAATGAGGTTAACATCAGGGAAACAGAATACAT returned a PBM binding z-score of 1.75.
In the case of CCTATTAGTTGACCATAAGAGCAACCGAAGCTCG, the PBM binding z-score amounted to 1.06.
In turn, CCTTACGGGTCACTGACAGGTAATAGCATTTGGA had a PBM binding z-score of 3.17.
Regarding ATCGAAGGGTCGTGAGGTGAGTATACAGAAAGGC, the PBM binding z-score amounted to 2.38.
Sequence CCTTCTGGGCCAAAGGTCATTGATTCCAATGCTC registered a PBM binding z-score of 4.59.
In turn, ACAGACAGGTGATGAAGGTATCTCAGGCTATCAT gave a PBM binding z-score of -0.0743.
The sequence TCATATAGGTAATACAGGTGATAGTCGGCATCTA had a PBM binding z-score of 1.04.
CTCGAAAGGTCGTGCTAAGGTGAGTATACCAAAC registered a PBM binding z-score of 3.87.
Sequence TCATATAGGTAAATTCTAGGTGAAAGTCCGATCT displayed a PBM binding z-score of 1.14.
The sequence CGTCCAAGGTCAAAGCTAGGTCAGTGAAAGCATT yielded a PBM binding z-score of 5.25.
The same measure for CGTCAAAGTTTAAGGTAACGTAACAGAAAGCAGC: 0.3; for ATCTCTAGGTAACATGTTCAGTGAAAGAGAGGAC: 0.0615.
Sequence TCGAGTAGGTTACCAATGGGACATTCAGCTTTCT came in with a PBM binding z-score of -0.0477.
CGTCCAAGGTCATAGGACGTCAGTGAAGACAGAT had a PBM binding z-score of 4.13.
Sequence CAACCTAGGTCAAGGTCAAAGTCGGTTTGTGCCA gave a PBM binding z-score of 5.45.
TCCTGTAGATCAAGCAGGTTAAGAAAGCCTGAGT: the PBM binding z-score is 0.503.
AGAACGAGGGCACGCTGAGTTGATACCAGAGTAG: the PBM binding z-score stood at 2.23.
The same measure for CCTACTGGGACATCAGGTCATTGATATCAACGTT: 1.99.
The same measure for AGAACTAGGGCACGCTGAGTTGATAGCAGAGTAG: 0.303; for AGAATGAGGGTACCAAAGATCAGGGAAACGCTTG: 0.0257.
In turn, CCTACTGGGCCACGAACGGTCATTGATTCAGTGA came in with a PBM binding z-score of -0.227.
The same measure for ATCTCTAGGTAACAAGTTCGGTGAAAGAGAGGAC: 0.955; for AGAATAAGGTTATTAAGATCAGGGAATTGCGGTC: 1.95; for CCTGCTAGGACATGGTCAGCTAATCTACAGTATG: -0.684.
With CGTCAAAGTTCAGGGTAACGTAACAGAAAGCAGC, the PBM binding z-score came out at 2.8.
The same measure for CCTACCGGGCCATTCAGAGGTCATTGATCATATG: 4.24.
ACTAGTTGGTCAGCTGAGTTCACACACAATTCGG returned a PBM binding z-score of 4.81.
TTACCAAGGTGAAGCTCGTTGATCCCTCTGTAGA: the PBM binding z-score was -0.103.
With ATCTCTAGGTAAGCAAGTTCAGTGAATGCCGAAC the figure was 3.03; with TCTATTAGTTGAAGGGCACCCGACGAGTCCGTTT, 1.02; with TCTTGTAGATCAACAGGAGGTTTAGAAAGATCGA, 0.171.

These data come from the supplement of paper PMC6555819.
